Measurements from PubChem BioAssay (NCATS).
Results filed as inconclusive are left out. Active and inactive are the calls of the source. Calls come from the whole dose curve; as a rule, active = well fitted inhibition curve with a large enough effect; inconclusive = small, poorly fitted or top-dose-only effect; inactive = no such curve, though single readings can be large or run the other way.

Biological target: Cytochrome P450 3A4 (Homo sapiens) (UniProt P08684)
Test: qHTS Assay for Inhibitors and Substrates of Cytochrome P450 3A4 (AID 884); note: nearly all actives have a fitted effect of over 50% in size
Conditions: recombinant CYP3A4, Luciferin-PPXE luminescence; series mostly up to 57.1 µM
In short: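 Luminescent readout of luciferin produced by CYP3A4 (20 nM) dealkylation of Luciferin-PPXE, 25 uM (its KM). NADPH-driven reaction ran 60 min at RT after 10 min compound preincubation; data scaled to 57 uM ketoconazole as 100% inhibition.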
Potency is the fitted concentration of half-maximal effect.

Chain of Cytochrome P450 3A4 (Homo sapiens) (P08684 whole entry, looked up): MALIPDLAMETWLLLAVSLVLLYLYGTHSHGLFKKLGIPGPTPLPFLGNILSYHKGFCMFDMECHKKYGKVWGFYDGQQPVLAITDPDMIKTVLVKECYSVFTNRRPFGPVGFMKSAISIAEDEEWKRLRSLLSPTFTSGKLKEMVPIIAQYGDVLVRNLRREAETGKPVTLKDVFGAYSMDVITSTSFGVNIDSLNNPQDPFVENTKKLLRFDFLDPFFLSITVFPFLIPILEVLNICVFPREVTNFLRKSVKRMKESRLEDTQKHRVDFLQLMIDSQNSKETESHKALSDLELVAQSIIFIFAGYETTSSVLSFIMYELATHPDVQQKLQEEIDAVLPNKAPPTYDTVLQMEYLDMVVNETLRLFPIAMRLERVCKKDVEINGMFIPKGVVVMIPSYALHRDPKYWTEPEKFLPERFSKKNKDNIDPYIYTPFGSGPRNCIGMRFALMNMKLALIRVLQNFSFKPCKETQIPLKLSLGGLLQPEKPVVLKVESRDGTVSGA

Potency, active:
CCC1=C(OC(=O)N(CC)CC)N2C(=O)OC(=NCC(=O)OC)[C@]2(Cc2ccccc2)[C@H]2C1=CC[C@H]1C(=O)N(c3ccccc3)C(=O)[C@H]12 3.16 µM
COC(=O)[C@@H]1C[C@@]2(O)[C@@H](O)[C@@H](O)[C@@H](O)C[C@H]2N1Cc1ccc(C(C)(C)C)cc1 12.6 µM
COC(=O)c1cccc(C23CC4(C2)[C@H](CN(Cc2ccc(C(F)(F)F)cc2)[C@@H]4c2ccccc2)C3c2ccccc2)c1 (stereo not given in full) 12.6 µM
CCCCC#CC1C=CC(Oc2cc(OC)c(OC)c(OC)c2)C(COC(=O)OCC)O1 (stereo not given) 2.51 µM
CO[C@H]1COC(=O)[C@@H](Cc2ccccc2)NC(=O)[C@@H](C)COC(=O)CCC[C@@H]1C 3.16 µM
Cc1ccc(/C=C/C2=CC3(C)CC2(C)C(c2ccc(C)cc2)CC3=O)cc1 (stereo not given) 3.98 µM
C=C(C)C(O)/C=C/c1ccc(C)cc1 (stereo not given) 3.98 µM
COCOc1ccc(Br)cc1C(=O)[C@H]1O[C@H]1c1cccc(OC)c1 3.98 µM
C=CCOC(=O)C(C(C)=O)C(NC(=O)OC)c1ccc(Cl)cc1 (stereo not given) 1.26 µM
COc1cccc([C@@H]2Oc3ccc(OC)cc3/C(=N/O[C@@H](C)CN3CCCc4nc(C)c(C)cc43)[C@@H]2O)c1 3.16 µM
C/C(CCC(=O)OC[C@@H]1O[C@H](C#Cc2ccccc2)C=C[C@@H]1Oc1ccc(C)cc1)=N/O[C@@H](C)CN1CCCCc2nc(C)c(C)cc21 3.16 µM
CCC1=C2CC[C@H]3C(=O)N(C)C(=O)[C@H]3[C@H]2[C@@]2(Cc3ccccc3)C(=NCCc3c[nH]c4ccccc34)OC(=O)N2C1=O 1.26 µM
CCCNC(=O)OC[C@@H]1O[C@H](CCO/N=C\[C@@H](C)[C@H](OCc2ccccc2)C(C)C)C=C[C@@H]1Oc1ccc(OC)cc1 3.98 µM
COC(=O)[C@@H]1C[C@H]2CC[C@H](O)C[C@H]2N1Cc1ccc(Cl)cc1 12.6 µM
COCCN=C1OC(=O)N2C(=O)C3=C4C(C[C@H]5C(=O)N(c6ccccc6)C(=O)[C@H]5[C@H]4[C@@]12Cc1ccccc1)[C@H]1C(=O)N(c2ccccc2)C(=O)[C@H]1[C@H]3C (stereo not given in full) 5.01 µM
CCOC(c1cc(OC)cc([N+](=O)[O-])c1OC)C(C)C(OC)[C@@H](C)/C=C/CC(=O)OC (stereo not given in full) 3.98 µM
COC(=O)C/C=C\[C@@H](C)[C@@H](/C=N\OCC[C@H]1C=C[C@H](OC(C)=O)[C@@H](COC(C)=O)O1)NS(=O)(=O)c1ccc(C)cc1 3.98 µM
C/C(CCC(=O)OC[C@@H]1O[C@H](C#Cc2ccccc2)C=C[C@@H]1Oc1ccc(C)cc1)=N/OC[C@@H](O)COCc1ccco1 3.16 µM
CN1C[C@@H]2C(c3ccccc3)C3(c4cccnc4)CC2(C3)[C@H]1c1ccccc1 (stereo not given in full) 2.51 µM
CCC1=C2CC[C@H]3C(=O)N(c4ccccc4)C(=O)[C@H]3[C@H]2[C@@]2(Cc3ccccc3)C(=NCC3CC3)OC(=O)N2C1=O 5.01 µM
O=C(/C=C\c1ccc2c(c1)OCO2)c1ccc(F)cc1 3.16 µM
CO[C@H]1COC(=O)C/C=C\[C@H](C)[C@@H](NS(=O)(=O)c2ccc(C)cc2)COC(=O)C/C=C\[C@@H]1C 3.16 µM
CCCNC(=O)OC[C@@H]1O[C@H](CCO/N=C2\c3cc(OC)ccc3O[C@H](c3cccc(OC)c3)[C@H]2O)C=C[C@@H]1Oc1ccc(OC)cc1 5.01 µM
CO[C@H]1COC(=O)C/C=C\[C@H](C)[C@@H](NS(=O)(=O)c2ccc(C)cc2)COC(=O)CCC[C@@H]1C 3.98 µM
COc1cccc([C@H]2Oc3ccc(OC)cc3/C(=N\O[C@@H]3O[C@H](COC(C)=O)[C@H](OC(C)=O)[C@H](OC(C)=O)[C@H]3OC(C)=O)[C@@H]2O)c1 3.16 µM
C=CC[C@@H]1C=C[C@H](O/N=C(\C)CCN2CCCCc3nc(C)c(C)cc32)[C@H](CO)O1 3.98 µM
COC(=O)[C@@H]1C[C@@]2(O)[C@H](O)[C@H](O)[C@H](O)C[C@H]2N1Cc1ccccc1OS(=O)(=O)c1ccc(C)cc1 7.94 µM
Nc1ccccc1C(=O)/C=C\c1ccc2c(c1)OCO2 3.16 µM
CC1(C)CC(=O)c2c(oc3cc4c(cc23)OCO4)C1 3.98 µM
CCC1=C(OC(=O)N(CC)CC)N2C(=O)OC(=NCCc3c[nH]c4ccccc34)[C@]2(Cc2ccccc2)[C@H]2C1=CC[C@H]1C(=O)N(CC)C(=O)[C@H]12 2 µM
C/C(CCN1CCc2nc(-c3ccccc3)c(-c3ccccc3)cc2C1)=N\O[C@@H](C)CN1CCCCc2nc(C)c(C)cc21 3.98 µM
C=CCOC(=O)C(C(C)=O)C(NC(=O)OC)c1cccc(F)c1 (stereo not given) 0.0794 µM
OCC1OC(c2ccc3c(c2)OCO3)C=CC1Oc1cc(Cl)cc(Cl)c1 (stereo not given) 0.316 µM
COC(=O)N1[C@H](Cc2ccccc2)C=C[C@]1(C)C(=O)NCc1ccc(N(C)C)cc1 0.794 µM
CO/N=C(/C)CCC(=O)OC[C@@H]1O[C@H](C#Cc2ccccc2)C=C[C@@H]1Oc1ccc(C)cc1 3.98 µM
C=C(C)C(O)/C=C/c1ccc(OC)cc1 (stereo not given) 5.01 µM
COC(=O)C/C=C\[C@@H](C)[C@@H](/C=N\OC[C@@H](O)COCc1ccco1)NS(=O)(=O)c1ccc(C)cc1 3.16 µM
CCC1=C(OC(=O)N(CC)CC)N2C(=O)OC(=NCc3ccccc3)[C@]2(C)[C@H]2C1=CC[C@H]1C(=O)N(CC)C(=O)[C@H]12 3.16 µM
C/C=C/OC(=O)NC(c1ccccc1)[C@@]1(C(=O)OCC)CCCC1=O (stereo not given in full) 0.0158 µM
COC(=O)[C@@H]1CC[C@H](C)[C@@H](c2ccc(C)cc2)N1C(=O)c1ccc(/C=N\OC[C@@H](C)[C@H](OCc2ccccc2)C(C)C)cc1 3.98 µM
